Test results: ChEMBL document CHEMBL3988442, “University of Dundee, Small-Polar-MMV Screening Library” (2021)
For some assays here: Results with a measured potency or affinity are listed apart.

Experiments:
Set-up in all cases: scale not given: direction of the effect not stated beside the values
[1] = target: Protein translocase subunit SecA (Escherichia coli (strain K12)) (UniProt P10408); test: Assay to Identify E. coli SecA ATPase Inhibitors; assay type: functional; details: 30 µM
[2] = target: T1, Ubiquitin-activating enzyme e1, putative (Leishmania donovani (strain BPK282A1)) (UniProt E9BSI1); test: Leishmania donovani Ubiquitin Activating Enzyme (LdE1); assay type: functional; details: 30 µM
T1 sequence (whole entry): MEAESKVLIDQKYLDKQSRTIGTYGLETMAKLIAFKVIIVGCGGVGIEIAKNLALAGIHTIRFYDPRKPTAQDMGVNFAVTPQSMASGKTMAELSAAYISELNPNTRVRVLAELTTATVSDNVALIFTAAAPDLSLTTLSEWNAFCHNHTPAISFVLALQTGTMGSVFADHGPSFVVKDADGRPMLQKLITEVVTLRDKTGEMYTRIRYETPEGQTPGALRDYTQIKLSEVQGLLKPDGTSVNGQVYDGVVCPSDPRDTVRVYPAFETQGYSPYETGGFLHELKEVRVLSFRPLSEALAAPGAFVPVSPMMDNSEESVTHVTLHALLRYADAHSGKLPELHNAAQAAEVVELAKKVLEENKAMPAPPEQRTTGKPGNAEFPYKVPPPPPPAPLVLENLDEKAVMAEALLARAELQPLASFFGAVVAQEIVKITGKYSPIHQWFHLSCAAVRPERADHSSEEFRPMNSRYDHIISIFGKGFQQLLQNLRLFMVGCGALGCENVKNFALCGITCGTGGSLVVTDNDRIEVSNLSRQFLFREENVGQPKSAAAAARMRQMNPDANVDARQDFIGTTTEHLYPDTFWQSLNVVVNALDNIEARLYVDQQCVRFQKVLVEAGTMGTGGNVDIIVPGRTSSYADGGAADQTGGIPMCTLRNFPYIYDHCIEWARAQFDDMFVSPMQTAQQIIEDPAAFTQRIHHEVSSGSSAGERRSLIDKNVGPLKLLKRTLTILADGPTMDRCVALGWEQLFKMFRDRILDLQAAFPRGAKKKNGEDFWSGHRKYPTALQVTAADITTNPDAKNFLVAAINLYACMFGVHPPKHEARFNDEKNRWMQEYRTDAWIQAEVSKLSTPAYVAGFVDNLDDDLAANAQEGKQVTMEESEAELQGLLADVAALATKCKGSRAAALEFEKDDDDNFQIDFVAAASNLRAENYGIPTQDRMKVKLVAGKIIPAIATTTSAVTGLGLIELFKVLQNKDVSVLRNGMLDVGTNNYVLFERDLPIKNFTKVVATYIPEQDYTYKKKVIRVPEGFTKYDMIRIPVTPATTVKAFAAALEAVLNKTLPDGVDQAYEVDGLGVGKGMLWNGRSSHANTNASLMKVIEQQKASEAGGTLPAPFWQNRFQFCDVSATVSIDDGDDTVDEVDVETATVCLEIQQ

[3] = target: AMP-activated protein kinase, AMPK (Homo sapiens) (UniProt P54646+O43741+P54619+Q9UGJ0+Q9Y478+Q13131+Q9UGI9); test: AMP-dependent Kinase enzyme assay. An in vitro enzyme assay that detects ADP turnover that is directly proportional to AMPK activity. This uses naive AMPK that is activated during the assay with MK-8722; assay type: functional; details: 30 µM
[4] = target: Sialic acid-binding Ig-like lectin 9 (Homo sapiens) (UniProt Q9Y336); test: Hs-Siglec9 ALPHAscreen SOP 20170721; details: 10 µM
Trypanosoma cruzi = test: Trypanosoma cruzi phosphomannomutase and mannose-1-phosphate guanylyltransferase assay; assay type: functional; details: 10 µM
[5] = target: T2, Arginase-2, mitochondrial (Homo sapiens) (UniProt P78540); test: in vitro enzyme assay to detect the production of urea directly proportional to the activity of Arginase II; assay type: functional; details: 33.3 µM; note: in the data most compounds retested in dose-response had high values
T2 sequence (whole entry): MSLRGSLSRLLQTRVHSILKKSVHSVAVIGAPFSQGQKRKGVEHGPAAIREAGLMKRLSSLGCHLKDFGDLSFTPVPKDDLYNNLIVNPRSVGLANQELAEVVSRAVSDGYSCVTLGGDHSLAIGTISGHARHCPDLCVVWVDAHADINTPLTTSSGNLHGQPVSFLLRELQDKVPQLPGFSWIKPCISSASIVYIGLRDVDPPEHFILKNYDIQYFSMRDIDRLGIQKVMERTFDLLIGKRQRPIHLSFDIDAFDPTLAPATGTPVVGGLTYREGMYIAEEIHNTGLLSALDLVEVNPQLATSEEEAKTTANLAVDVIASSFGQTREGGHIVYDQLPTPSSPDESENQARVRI

[6] = target: T3, Proteasome subunit beta (Trypanosoma cruzi) (UniProt O96673); test: Trypanosoma cruzi proteasome chymotrypsin-like activity (TcProtChymo) assay.; note: in the data most compounds retested in dose-response had high values; assay type: functional; details: 9.37 µM
T3 sequence (whole entry): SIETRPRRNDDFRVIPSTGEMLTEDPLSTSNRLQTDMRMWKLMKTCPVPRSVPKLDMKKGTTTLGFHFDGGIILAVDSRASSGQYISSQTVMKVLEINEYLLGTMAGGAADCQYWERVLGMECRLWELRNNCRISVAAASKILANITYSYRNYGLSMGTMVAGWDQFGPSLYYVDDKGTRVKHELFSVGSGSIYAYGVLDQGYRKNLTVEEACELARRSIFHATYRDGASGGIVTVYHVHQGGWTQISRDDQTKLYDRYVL

Homo sapiens = species: Homo sapiens; test: To identify inhibition of the IFN signalling (Jak-Stat) pathway via expression of an eGFP reporter gene under the control of an IFN-stimulated response element (ISRE) containing MxA promoter.; assay type: functional; details: 30 µM
[7] = target: T4, Tyrosyl-tRNA synthetase, putative (Trypanosoma cruzi (strain CL Brener)) (UniProt Q4DSP6); test: Trypanosoma cruzi tyrosyl tRNA synthetase (TcYRS) _High Tyrosine SOP; assay type: functional; details: 30 µM; note: in the data most compounds retested in dose-response had high values
T4 sequence (whole entry): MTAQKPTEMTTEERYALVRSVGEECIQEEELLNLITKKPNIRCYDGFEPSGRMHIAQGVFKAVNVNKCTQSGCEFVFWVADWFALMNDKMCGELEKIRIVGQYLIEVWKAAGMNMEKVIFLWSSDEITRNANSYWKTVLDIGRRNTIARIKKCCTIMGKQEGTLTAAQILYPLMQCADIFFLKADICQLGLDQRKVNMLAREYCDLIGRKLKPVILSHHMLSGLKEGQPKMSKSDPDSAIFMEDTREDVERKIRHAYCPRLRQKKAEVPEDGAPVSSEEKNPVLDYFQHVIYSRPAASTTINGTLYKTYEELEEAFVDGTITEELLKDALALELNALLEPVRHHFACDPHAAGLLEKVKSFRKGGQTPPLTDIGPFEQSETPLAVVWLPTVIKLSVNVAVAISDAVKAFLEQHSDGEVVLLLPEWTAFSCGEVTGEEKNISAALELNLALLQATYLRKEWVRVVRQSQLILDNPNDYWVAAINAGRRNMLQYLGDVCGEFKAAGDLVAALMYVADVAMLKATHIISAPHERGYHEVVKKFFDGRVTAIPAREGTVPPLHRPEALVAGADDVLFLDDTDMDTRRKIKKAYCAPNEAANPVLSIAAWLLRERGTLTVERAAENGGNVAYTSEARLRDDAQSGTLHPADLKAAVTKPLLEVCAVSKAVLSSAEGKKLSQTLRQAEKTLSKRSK

[8] = target: T4, Tyrosyl-tRNA synthetase, putative (Trypanosoma cruzi (strain CL Brener)); test: Trypanosoma cruzi tyrosyl tRNA synthetase (TcYRS) SOP; assay type: functional; details: 30 µM
[9] = target: Chromo domain-containing protein 1 (Saccharomyces cerevisiae (strain ATCC 204508 / S288c) (Baker's yeast)) (UniProt P32657); test: ScCHD-1 Enzyme Inhibition Assay; assay type: functional; details: 30 µM; note: in the data most compounds retested in dose-response had high values
Chain of Chromo domain-containing protein 1 (Saccharomyces cerevisiae (strain ATCC 204508 / S288c) (Baker's yeast)) (P32657 whole entry, the tested form may be a part): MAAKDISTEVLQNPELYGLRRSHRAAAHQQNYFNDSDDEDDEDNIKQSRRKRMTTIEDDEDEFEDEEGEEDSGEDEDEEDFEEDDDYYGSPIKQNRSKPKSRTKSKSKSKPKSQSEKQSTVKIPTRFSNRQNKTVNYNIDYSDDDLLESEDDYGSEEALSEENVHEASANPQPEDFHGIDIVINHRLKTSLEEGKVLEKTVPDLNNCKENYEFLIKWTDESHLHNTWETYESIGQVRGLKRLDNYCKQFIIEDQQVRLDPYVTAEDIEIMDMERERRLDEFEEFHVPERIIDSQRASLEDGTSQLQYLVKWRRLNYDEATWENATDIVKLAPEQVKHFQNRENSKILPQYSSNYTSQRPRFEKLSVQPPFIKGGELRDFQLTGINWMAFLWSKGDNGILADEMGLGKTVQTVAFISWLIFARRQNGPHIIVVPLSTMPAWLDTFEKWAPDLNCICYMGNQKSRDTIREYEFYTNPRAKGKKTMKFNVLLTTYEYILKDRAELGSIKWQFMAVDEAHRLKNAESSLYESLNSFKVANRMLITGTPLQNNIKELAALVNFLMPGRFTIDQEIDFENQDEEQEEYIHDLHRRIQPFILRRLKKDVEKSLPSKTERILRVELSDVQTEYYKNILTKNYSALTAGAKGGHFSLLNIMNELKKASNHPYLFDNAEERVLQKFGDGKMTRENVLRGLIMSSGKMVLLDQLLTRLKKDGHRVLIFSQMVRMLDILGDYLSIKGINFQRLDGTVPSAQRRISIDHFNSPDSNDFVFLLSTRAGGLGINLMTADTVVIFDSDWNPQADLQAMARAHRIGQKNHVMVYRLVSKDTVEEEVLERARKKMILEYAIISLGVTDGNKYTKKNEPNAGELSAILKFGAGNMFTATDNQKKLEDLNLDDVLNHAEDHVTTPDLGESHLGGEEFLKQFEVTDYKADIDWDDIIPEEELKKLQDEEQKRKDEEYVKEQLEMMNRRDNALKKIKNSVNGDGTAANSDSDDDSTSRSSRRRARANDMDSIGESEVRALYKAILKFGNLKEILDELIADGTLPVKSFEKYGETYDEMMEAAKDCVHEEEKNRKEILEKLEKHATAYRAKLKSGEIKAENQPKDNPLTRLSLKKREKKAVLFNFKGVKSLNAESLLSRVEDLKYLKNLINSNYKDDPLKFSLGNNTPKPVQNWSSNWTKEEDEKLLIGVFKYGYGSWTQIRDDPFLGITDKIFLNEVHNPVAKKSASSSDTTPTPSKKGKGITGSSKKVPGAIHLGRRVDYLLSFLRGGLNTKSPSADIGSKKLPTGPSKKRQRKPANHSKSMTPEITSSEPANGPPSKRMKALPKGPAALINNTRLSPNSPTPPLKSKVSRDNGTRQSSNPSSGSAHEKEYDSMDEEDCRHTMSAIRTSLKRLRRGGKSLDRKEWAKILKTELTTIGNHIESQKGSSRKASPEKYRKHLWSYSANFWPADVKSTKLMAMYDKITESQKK

Chain of Protein translocase subunit SecA (Escherichia coli (strain K12)) (P10408 whole entry): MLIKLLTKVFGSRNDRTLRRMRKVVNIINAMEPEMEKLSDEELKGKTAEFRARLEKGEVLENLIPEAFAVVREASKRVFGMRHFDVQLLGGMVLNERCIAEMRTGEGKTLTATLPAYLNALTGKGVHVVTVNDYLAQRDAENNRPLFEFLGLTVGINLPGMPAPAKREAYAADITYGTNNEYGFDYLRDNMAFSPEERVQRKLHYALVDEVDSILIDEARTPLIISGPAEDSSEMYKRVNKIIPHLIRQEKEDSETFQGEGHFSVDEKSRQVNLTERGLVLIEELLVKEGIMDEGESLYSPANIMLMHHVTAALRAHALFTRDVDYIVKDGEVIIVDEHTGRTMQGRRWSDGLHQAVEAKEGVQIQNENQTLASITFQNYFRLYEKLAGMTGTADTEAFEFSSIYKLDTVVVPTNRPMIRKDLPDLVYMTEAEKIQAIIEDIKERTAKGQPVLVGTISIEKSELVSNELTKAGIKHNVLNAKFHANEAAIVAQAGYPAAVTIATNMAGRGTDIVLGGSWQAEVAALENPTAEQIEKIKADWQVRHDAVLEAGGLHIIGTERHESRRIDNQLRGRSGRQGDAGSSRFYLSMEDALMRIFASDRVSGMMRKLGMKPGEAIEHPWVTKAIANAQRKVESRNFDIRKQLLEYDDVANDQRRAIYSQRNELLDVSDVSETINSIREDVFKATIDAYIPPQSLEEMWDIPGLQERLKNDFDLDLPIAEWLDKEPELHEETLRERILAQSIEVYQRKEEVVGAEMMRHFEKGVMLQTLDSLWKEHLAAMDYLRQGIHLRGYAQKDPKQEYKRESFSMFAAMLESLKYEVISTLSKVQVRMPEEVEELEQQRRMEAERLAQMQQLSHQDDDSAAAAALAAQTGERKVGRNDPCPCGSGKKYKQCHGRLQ
Chain of Sialic acid-binding Ig-like lectin 9 (Homo sapiens) (Q9Y336 whole entry): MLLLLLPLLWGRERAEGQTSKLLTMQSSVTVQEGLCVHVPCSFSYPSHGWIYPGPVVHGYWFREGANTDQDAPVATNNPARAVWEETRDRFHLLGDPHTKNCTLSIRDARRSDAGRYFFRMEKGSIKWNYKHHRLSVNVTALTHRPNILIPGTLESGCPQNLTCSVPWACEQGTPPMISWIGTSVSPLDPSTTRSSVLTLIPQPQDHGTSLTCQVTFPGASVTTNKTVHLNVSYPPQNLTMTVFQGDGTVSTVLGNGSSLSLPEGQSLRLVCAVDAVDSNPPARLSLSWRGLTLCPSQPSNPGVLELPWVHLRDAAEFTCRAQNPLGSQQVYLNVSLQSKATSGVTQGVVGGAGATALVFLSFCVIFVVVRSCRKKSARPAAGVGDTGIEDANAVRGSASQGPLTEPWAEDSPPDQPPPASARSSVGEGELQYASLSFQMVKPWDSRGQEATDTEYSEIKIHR

SMILES | Percent Effect [1] [%] | Percent Effect [2] [%] | Percent Effect [3] [%] | Percent Effect [4] [%] | Percent Effect (Trypanosoma cruzi) [%] | Percent Effect [5] [%] | Percent Effect [6] [%] | Percent Effect (Homo sapiens) [%] | Percent Effect [7] [%] | Percent Effect [8] [%] | Percent Effect [9] [%]
O=C(NC1(c2cccc(F)c2)CCOCC1)c1ccoc1 | -5.15 | 5.2 | -0.889 | 5.11 | 2.46 | -6.9 | 1.33 | -3.68 | 2.15 | 8.64 | -3.25
CC(C)CCn1c(=O)nc2n1C(=O)N(c1ccc(F)cc1)C2 | -5.09 | -2.63 | 10.5 | -4.96 | -1.46 | -10.7 | 12.4 | 13.5 | -2.13 | -10.4 | 15.2
Cc1cccc(-c2nc(CN(Cc3cccs3)CC3CCCO3)no2)c1 (stereo not given) | -1.96 | -51.9 | 2.38 | -0.778 | 0.103 | 4.95 | 7.72 | 25.8 | -7.29 | -17.7 | -15.2
CCC1CN(Cc2ccccc2)CCN1Cc1nnc(C2CCC2)o1 (stereo not given) | -1.22 | 2.74 | -2.21 | 8.69 | 6.07 | 5.91 | 1.95 | -3.45 | 1.07 | 5 | -0.293
Cc1nn(CC(=O)N2CCCC2Cn2cccn2)c(C)c1Cl (stereo not given) | -7.11 | 21.6 | 0.532 | 8.29 | 5.86 | 36.2 | 22.9 | 21.4 | 9.9 | 20.7 | -6.56
COc1cc(C)nc(N2CCN(C(=O)CCn3cc(C)cn3)CC2)n1 | -1.32 | 10.1 | 1.67 | 2.37 | -6.52 | 4.94 | -6.47 | 11 | -6.4 | 11.4 | -2.89
NC(=O)C1CCN(C(=O)c2ccn(-c3ccc(F)cc3)n2)C1 (stereo not given) | -2.82 | 5.41 | 0.129 | -2.22 | -6.96 | 4.25 | 5.39 | 6.15 | 4.95 | 11 | 1.99
O=C(CCc1cc(O)no1)N1CCCC(COc2ccc(F)cc2)C1 (stereo not given) | -4.75 | 20.8 | -16.4 | 26.7 | 3.6 | 0.442 | 14 | -9.73 | 5.26 | 10.3 | -11.2
CCc1ccc(C(=O)NC2CCN(c3cnn(C)c3)C2=O)o1 (stereo not given) | -6.02 | 2.7 | -5.86 | 6.69 | 8.11 | -0.744 | 8.84 | -0.708 | 3.23 | 11.1 | -7.33
CC(C)n1ccnc1C1CCCN(c2ccnc3ccccc23)C1 (stereo not given) | -5.45 | 2.67 | 3.66 | 2 | -0.487 | -1.04 | 1.57 | 53.9 | 7.1 | 6.17 | -6.66
